About 710 (0.99%) of roughly 72,000 compounds were called active. Roughly 7% stayed inconclusive and do not appear here. The entries come from a sample that favours actives as a whole. Values without a mark were called inactive. Calls follow the shape of the dose curve; as a rule, active = well fitted inhibition curve with a large enough effect; inconclusive = small, poorly fitted or top-dose-only effect; inactive = no such curve, though single readings can be large or run the other way.
test: qHTS Assay for Inhibitors of the ERK Signaling Pathway using a Homogeneous Screening Assay; conditions: HEK293-V1b, vasopressin-stimulated pERK AlphaScreen; series mostly up to 57.5 µM; activity, negative = inhibition: at the top concentration; also: nearly all actives have a fitted effect of over 55% in size
Description: qHTS Assay for Inhibitors of the ERK Signaling Pathway using a Homogeneous Screening Assay; also: nearly all actives have a fitted effect of over 55% in size
NIH Chemical Genomics Center [NCGC]
NIH Molecular Libraries Screening Centers Network [MLSCN]
Assay Submitter (PI): Dr. Wei Zheng, NCGC/NIH
The Ras/extracellular-signal-regulated kinase (ERK) mitogen activated protein (MAP) kinase signaling pathway (ERK1/2 cascade) plays is a key role in transmitting signals from the cell surface to the nucleus (Nishida and Gotoh 1993; Chang and Karin, 2001). The cascade is initiated by the small G-protein Ras, which recruits Raf […], where activation occurs. Alternatively, this pathway can be activated by elevating intracellular cAMP.
Activation of the ERK pathway is essential in increased cell division and cell survival. Sustained and constitutive activation of the ERK pathway, however, has been linked to uncontrolled cell proliferation, increased cell survival, and tumor progression. Thus, the ERK has been as an attractive target for cancer chemotherapy in the past few years (Sebolt-Leopold and Herrera, 2004). Given its physiological and pathological importance, assessment of ERK phosphorylation has been broadly performed in both basic research and drug discovery. Most assays for the measurement of ERK phosphorylation use the antibody-based detection methods, such as western blot and ELISA. These assays require multiple reagent additions with cell wash steps and are not suitable for high throughout screening.
The current cell-based ERK phosphorylation assay was performed using AlphaScreen platform. AlphaScreen is a two bead-based proximity-dependent chemical energy transfer luminescent assay platform. The assay reagents (ERK SureFire(TM) kit) were supplied from TGR BioSciences (Australia). In the presence of specific antibodies, phosphorylated ERK will bring "donor" and "acceptor" beads to a proximity range (<200 nm), and subsequently lead a chemical luminescent reaction upon exciting donor beads with 680 nm laser. To exclude the assay-related false positives, we used a biotinylated rabbit IgG to perform counter-screen. The biotinylated antibody mimics the phosphorylated ERK1/2 for bringing streptavidin coated beads and protein-A coated beads to a proximity range for the AlphaScreen detection.
NCGC Assay Protocol Summary:
HEK293 cells stably expressing type-1 vasopressin receptor (V1b) were maintained in DMEM medium (Invitrogen, Carlsbad, CA) at 37C under a humidified atmosphere containing 5% CO2 and 95% air. The medium contained 10% FBS, 2 mM L-glutamine, non-essential amino acid, pyruvate and 50 U/ml penicillin and 50 ug/ml streptomycin (Invitrogen). The aliquots of frozen cells were stored at -135C and used for the compound screening. All compounds were screened as titrations from 0.6 nM to 46 uM final concentration. Vasopressin was used to stimulate the ERK phosphorylation pathway. The ERK phosphorylation in cells was determined using an AlphaScreen assay kit provided by PerkinElmer. Data were normalized to the controls for basal activity (DMSO only) and 100% activation (25 nM vasopressin). AC50 values were determined from concentration-response data modeled with the standard Hill equation.
(1) Seed 4 ul/well of resuspended frozen HEK293 cells containing 2000 cells in white 1536-well plates for overnight with 1% FBS at 37C under a humidified atmosphere containing 5% CO2 and 95% air.
(2) Add 23 nL compounds in DMSO solution. The final titration was 0.6 nM to 46 uM.
(3) Incubate at 37C for 30 min.
(4) Dispense 0.5uL vasopressin (25 nM in final)
(5) Incubate at 37C for 5 min.
(6) Dispense 0.5uL of 1:2 diluted 5x lysis buffer.
(7) Incubate at 37C for 10 min.
(8) Dispense 1.5uL of mixture of activation buffer and reaction buffer with AlphaScreen beads (streptavidin donor beads and protein-A acceptor beads, 10 ng/well for each).
(9) Incubate at room temperature for 5 hr.
(10) Detect the assay plate in an EnVision plate reader (PerkinElmer) using the AlphaScreen detection mode.
[…]
% is scaled to controls: 0 for no effect and ±100 for the full control effect; potency is read from the fitted curve at half-maximal effect.

Row | SMILES | Potency | activity, negative = inhibition
1 | CNCC[C@H](Oc1ccc(C(F)(F)F)cc1)c1ccccc1 | inactive | –
2 | CC(C)(Cc1c[nH]c2ccc(Cl)cc12)NCCOc1ccccc1OCC1CC1 | 39.8 µM (active) | –
3 | BrC1C(Br)C(Br)C(Br)C(Br)C1Br (stereo not given) | – | 41.9%
4 | CN1[C@@H]2CC[C@H]1CC(OC(=O)c1cc(Cl)cc(Cl)c1)C2 (stereo not given in full) | – | 11.3%
5 | C[N+]1(C)C2CC(OC(=O)C(CO)c3ccccc3)CC1[C@@H]1O[C@H]21 (stereo not given in full) | inactive | –
6 | CSC1=NP(=S)(SC)N(C)c2nc3n(c21)CCC3 (stereo not given) | 15.8 µM (active) | –
7 | C[C@]12CC[C@H](O)CC1=CC[C@@H]1[C@H]2CC[C@]2(C)C(=O)CC[C@H]12 | – | 14.5%
8 | CNC(C)[C@@H](O)c1ccccc1 (stereo not given in full) | – | 4.53%
9 | CC(C)C(N)C(=O)OCCOCn1cnc2c(=O)[nH]c(N)nc21 (stereo not given) | – | 22.7%
10 | O=[N+]([O-])c1ccc(Cl)c(Cl)c1 | – | 21.3%
11 | COC1CC(OC2CC[C@@]3(C=O)C4CC[C@]5(C)C(C6=CC(=O)OC6)CC[C@@]5(O)C4CC[C@]3(O)C2)OC(C)C1O (stereo not given in full) | – | 3.45%
12 | C[C@H](CCC(=O)O)[C@H]1CC[C@@H]2[C@H]3CC[C@H]4C[C@H](O)CC[C@@]4(C)[C@@H]3CC[C@@]21C | – | -8.67% [at 11.5 µM]
13 | Clc1cccc(Cl)c1Cl | – | -11.6%
14 | CN1[C@@H]2CC[C@H]1CC(NC(=O)c1nn(C)c3ccccc13)C2 (stereo not given in full) | – | 28.8%
15 | N#Cc1c(Cl)c(Cl)c(Cl)c(C#N)c1Cl | 2 µM (active) | –

Reference: PubChem BioAssay AID995 (National Center for Advancing Translational Sciences (NCATS), 2007)
